In general, Inhibition refers to the relative decrease from the control value, in per cent.

Structures are written as SMILES. Entries with a potency or affinity are not part of this list.

One assay has as its system Staphylococcus aureus. The following applies: Concentration 32 ug.mL-1;; ASSAY_TEST Inhibition of Bacterial Growth; detection method Absorption (OD600); MEDIA CAMHB; plate type 384well; NBS; CORNING #3640; time 18 hr.
The next assay concerns Escherichia coli. Particulars: Concentration 32 ug.mL-1;; ASSAY_TEST Inhibition of Bacterial Growth; detection method Absorption (OD600); MEDIA CAMHB; plate type 384well; NBS; CORNING #3640; time 18 hr.

On to `COc1cccc(CSc2nnc3c(=O)n(-c4ccccc4OC)ccn23)c1`, for which the Inhibition with Staphylococcus aureus is -2.45%; in the assay on Escherichia coli, 1.01%.
The corresponding values for `Cc1ccc(NC(=O)Cn2c(=O)c3nnc(C(C)C)n3c3ccccc32)cc1C` are 7.95% and 6.48%.
For `Cc1ccc(NC(=O)Cn2nc3ccc(SC(C)C)nn3c2=O)cc1F`, the Inhibition with Staphylococcus aureus is -3.37%; with Escherichia coli it was -1.63%.
As for `Cc1ccc(-c2cc3c4nn(CC(=O)N5CCN(c6ccc(F)cc6)CC5)c(=O)n4ccn3n2)cc1C`, the figures for the Inhibition with Staphylococcus aureus and in the assay with Escherichia coli were 6.16% and 1.43%, respectively.
The corresponding values for `O=C(Cn1nc2c(SCc3ccccc3)nccn2c1=O)NC1CCCCC1` are 7.46% and -4.24%.
The matching figures for `COC(=O)c1ccccc1NC(=O)Cn1nc2c(Oc3ccc(C)cc3)nccn2c1=O`: -0.21% and -6.37%.
The matching figures for `COc1ccccc1N1CCN(C(=O)Cn2nc3ccc(-c4ccccc4)nn3c2=O)CC1`: -11.69% and -1.16%.
Regarding `Cc1nnc2ccc(S(=O)(=O)N(Cc3ccc(F)cc3)c3cc(F)cc(F)c3)cn12`, the Inhibition was 4.18% in the assay with Staphylococcus aureus and -6.59% in the assay with Escherichia coli.
The matching figures for `O=S(=O)(c1ccc2nncn2c1)N(Cc1cc(F)cc(F)c1)c1cccc(F)c1`: 5.24% and -5.68%.
Take `COc1cccc(Oc2nccn3c(=O)n(CC(=O)Nc4ccc5c(c4)OCO5)nc23)c1`: the Inhibition with Staphylococcus aureus is recorded as 9.63%; in the assay on Escherichia coli, -4.07%.
The matching figures for `COc1cccc(CNC(=O)CSc2nnc3ccc(C(=O)Nc4cccc(F)c4)cn23)c1`: 9.49% and -5.27%.
The matching figures for `Cc1nnc2c(=O)n(CC(=O)Nc3ccc(Cl)cc3)c3ccccc3n12`: 6.71% and 2.85%.
The corresponding values for `Cc1cc2nn(CC(=O)Nc3cc(F)ccc3F)c(=O)n2c(Nc2ccc(C)c(F)c2)n1` are 0.88% and -8.4%.
Regarding `Cc1ccc(NC(=O)Cn2nc3ccc(-c4ccc(Cl)cc4)nn3c2=O)cc1F`, the values for the Inhibition in the assay with Staphylococcus aureus and in the assay on Escherichia coli were 3.27% and -3.59%, respectively.
The corresponding values for `COc1cccc(NC(=O)Cn2nc3c4cc(-c5ccc(Cl)cc5)nn4ccn3c2=O)c1` are 4.83% and 3.44%.
With `CCc1ccc(N(Cc2ccccc2C)S(=O)(=O)c2cccn3c(CC)nnc23)cc1`, the Inhibition was 11.1% in the assay on Staphylococcus aureus and -3.02% in the assay on Escherichia coli.
The corresponding values for `O=C(Cn1nc2c(N3CCOCC3)nccn2c1=O)Nc1ccccc1Br` are 17.91% and 6.7%.
The matching figures for `Cc1ccc(NC(=O)Cn2nc3ccc(SC4CCCCC4)nn3c2=O)cc1`: -13.21% and -13.34%.
For `Cc1nnc2c(SCC(=O)N3CCN(c4ccccc4F)CC3)nc3ccccc3n12`, the Inhibition is listed as 19.81% in the assay with Staphylococcus aureus and 5.15% with Escherichia coli.
The matching figures for `CSc1ccc(CNC(=O)Cn2nc3c(Oc4ccccc4)nccn3c2=O)cc1`: 10.07% and 1.2%.
The corresponding values for `Cc1ccc(NC(=O)Cn2nc3c4c5c(sc4ncn3c2=O)CCCC5)c(Cl)c1` are -4.74% and -9.07%.
Regarding `CCCCOc1ccc(-c2cc3c4nnc(SCC(=O)Nc5ccc(F)cc5)n4ccn3n2)cc1`, the figures for the Inhibition in the assay on Staphylococcus aureus and in the assay with Escherichia coli were 2.53% and -6.79%, respectively.
The corresponding values for `Cc1ccc(Sc2nccn3c(=O)n(CC(=O)Nc4cc(Cl)ccc4C)nc23)c(C)c1` are -0.43% and -11.77%.
The corresponding values for `Cc1cccc(C)c1NC(=O)Cn1nc2c(Sc3ccccc3)nccn2c1=O` are -0.19% and -13.17%.
The corresponding values for `COc1ccc(C)cc1NC(=O)Cn1nc2c3cc(-c4ccc(C)c(C)c4)nn3ccn2c1=O` are 0.65% and -4.8%.
For the compound `CCC(Sc1nnc2c(=O)n(-c3ccccc3)ccn12)C(=O)Nc1ccc(OC)cc1OC` (stereo not drawn), the figures for the Inhibition with Staphylococcus aureus and with Escherichia coli were 10.76% and 0.69%, respectively.
With `Cc1nnc2ccc(S(=O)(=O)N(Cc3cccc(F)c3)c3cccc(Cl)c3)cn12`, the Inhibition with Staphylococcus aureus was 1.14%; in the assay on Escherichia coli it was -14.72%.
Consider `Cc1cc(C)cc(N(Cc2ccccc2F)S(=O)(=O)c2cccn3c(C)nnc23)c1`, for which the Inhibition in the assay on Staphylococcus aureus is recorded as 15.31%; in the assay with Escherichia coli, -0.2%.
`COc1cccc(Oc2nccn3c(=O)n(CC(=O)Nc4ccc(C(C)C)cc4)nc23)c1`: the Inhibition in the assay with Staphylococcus aureus is listed as -2.58%; in the assay with Escherichia coli it was -7.16%.
With `COc1ccc(-c2cc3c4nn(CC(=O)Nc5ccc(OC)cc5OC)c(=O)n4ccn3n2)cc1`, the Inhibition in the assay with Staphylococcus aureus is given as 6.72%; with Escherichia coli it was -3.4%.
The corresponding values for `CCOc1ccc(-n2ccn3c(SCC(=O)Nc4cc(OC)cc(OC)c4)nnc3c2=O)cc1` are 7.49% and -3.15%.
For `C=Cc1ccc(CSc2nnc3c(=O)n(-c4cccc(OC)c4)ccn23)cc1`, the Inhibition in the assay on Staphylococcus aureus is recorded as 15.25%; in the assay with Escherichia coli it was -3.1%.
The corresponding values for `C=Cc1ccc(CN(c2ccc(C(C)C)cc2)S(=O)(=O)c2cccn3c(C)nnc23)cc1` are -12.1% and 1.96%.
The corresponding values for `Cc1ccc(NC(=O)CSc2nc3ccccc3n3cnnc23)c(Br)c1` are -13.31% and -9.92%.
The corresponding values for `Cc1ccc(C)c(NC(=O)Cn2nc3c(Sc4ccccc4)nccn3c2=O)c1` are 6.23% and -5.56%.
Turning to `COc1ccc(-c2cc3c4nnc(SCC(=O)Nc5ccc(C)c(F)c5)n4ccn3n2)cc1`, the Inhibition in the assay with Staphylococcus aureus is 0.86%; in the assay with Escherichia coli, -1.39%.
The matching figures for `CCCCOc1ccc(-c2cc3c4nnc(SCC(=O)Nc5cccc(C#N)c5)n4ccn3n2)cc1`: -7.95% and -7.05%.
The matching figures for `CCOc1ccc(NC(=O)Cn2c(=O)c3nnc(C(C)C)n3c3ccccc32)cc1`: 13.61% and 5.76%.
The matching figures for `CCOc1ccc(NC(=O)Cn2nc3ccc(SCc4ccc(Cl)cc4)nn3c2=O)cc1`: 5.28% and -5.7%.
As for `COc1ccc(NC(=O)Cn2nc3ccc(SCc4ccc(Cl)cc4)nn3c2=O)cc1OC`, the Inhibition with Staphylococcus aureus is on record as 0.34%; in the assay on Escherichia coli it was -7.61%.
The corresponding values for `N#Cc1cccc(Cn2nc3ccc(S(=O)(=O)N4CCCCCC4)cn3c2=O)c1` are 10.44% and -2.41%.
The matching figures for `O=C(Cn1nc2c3cc(-c4ccc(Cl)cc4)nn3ccn2c1=O)Nc1ccc2c(c1)OCCO2`: -0.49% and -1.57%.
The matching figures for `Cc1cc2nn(CC(=O)Nc3cc(F)ccc3C)c(=O)n2c(Nc2ccc(C)c(F)c2)n1`: 2.63% and -8.01%.
For the compound `O=c1c2nnc(SCc3ccc(Cl)cc3)n2ccn1-c1ccc(F)c(F)c1`, the values for the Inhibition in the assay with Staphylococcus aureus and in the assay with Escherichia coli were 4.12% and 3.28%, respectively.
Regarding `COc1cccc(-n2ccn3c(=O)n(Cc4ccc([N+](=O)[O-])cc4)nc3c2=O)c1`, the Inhibition is 7.57% in the assay with Staphylococcus aureus and -2.91% with Escherichia coli.
The corresponding values for `COc1ccccc1NC(=O)Cn1nc2c3c4c(sc3ncn2c1=O)CCCC4` are 0.74% and -4.22%.
As to `O=C(Cn1nc2ccc(Sc3cccc(F)c3)nn2c1=O)Nc1cccc(C(F)(F)F)c1`, the Inhibition is 5.63% in the assay on Staphylococcus aureus and -8.75% in the assay with Escherichia coli.
The corresponding values for `COc1cccc(-n2ccn3c(SCC(=O)Nc4ccccc4Cl)nnc3c2=O)c1` are 11.46% and -4.64%.
Turning to `COc1cccc(Oc2nccn3c(=O)n(CC(=O)Nc4cc(C)c(Cl)cc4OC)nc23)c1`, the figures for the Inhibition with Staphylococcus aureus and with Escherichia coli were -12.26% and -0.57%, respectively.

Values taken from ChEMBL document CHEMBL4513146, “CO-ADD screening of Karazin Kharkiv National University (Ukraine) compounds”.
